Shiga toxin inh: blocks Shiga toxin action in Vero cells; Vero cells, Shiga toxin protein synthesis inhibition reporter; inhibition, % at 38.7 µM; 9.2% of 290,000 active; AID 2315; in the data active = inhibition mostly above about 28%, no sharp cut-off; inactive = mostly below about 43%; also: 0% is about no effect
Pf growth 96h: inhibits malaria parasite growth, 96 h; P. falciparum luciferase reporter growth, 96 h; Potency, µM (highest dose often 28.7 µM), for inactives: at the top dose activity change, negative = inhibition, actives largely listed as inhibitors; 6.9% of 320,000 active; AID 504834; also: potency is read from the fitted curve at half-maximal effect; % is scaled to controls: 0 for no effect and ±100 for the full control effect
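Two parasite generations (96 h, 37 C, 5% CO2) of compound exposure in infected erythrocytes (0.05% parasitemia, 2% hematocrit). Luciferase-reporter P. falciparum; decreased luminescence indicates inhibited growth, aimed at apicoplast-acting delayed death.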
Pf growth 48h: inhibits P. falciparum growth in the first generation, 48 h; P. falciparum luciferase growth in erythrocytes, 48 h; Potency, µM (series often up to 28.7 µM), for the others: at the top dose activity change, negative = inhibition, hits mostly inhibitors; 5.9% of 310,000 active; AID 504832; also: potency is read from the fitted curve at half-maximal effect; % is scaled to controls: 0 for no effect and ±100 for the full control effect
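Here the parasites carry a stable luciferase gene and grow inside erythrocytes in Albumax-based RPMI medium with compound for one erythrocytic cycle. Activity is scored as loss of luminescent signal.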
CHX counter: counter-screen hit for Shiga toxin inhibitors, cycloheximide; cell reporter, cycloheximide protein synthesis inhibition counterscreen; max response, %; 12% of 300,000 active; AID 2314; in the data active = max response mostly above about 13%, no sharp cut-off; inactive = mostly below about 14%; also: read at 38.3 µM for the half of the compounds with a filed dose; 0% is about no effect
Numbers without * were called inactive; i = inactive; ? = inconclusive; nt = no result given; ! = a repeat was not active; [ ] = another dose, or the depositor's remark. Sampled rows, rich in hits. Any-hit rate of the full collection: about 21%. Unless noted, calls follow the shape of the dose curve; as a rule, active = well fitted inhibition curve with a large enough effect; inconclusive = small, poorly fitted or top-dose-only effect, or another doubt; inactive = no such curve, though single readings can be large or run the other way.

SMILES | Shiga toxin inh | Pf growth 96h | Pf growth 48h | CHX counter
NC(=O)COC(=O)CCCc1nc2ccccc2s1 | 15 | 0% | nt | 1
COc1cc2c(C(=O)NCc3ccccn3)cn(CC(C)C)c(=O)c2cc1OC | -6 | 13µM* | -9% | -5
CC(C)(C)n1cc(C(=O)c2ccc3ccccc3c2O)cn1 | 46* | i | i | 25
Nc1cc(-c2ccc(Br)cc2)[nH]n1 | 25 | 1.9µM* | 56% | 11*
O=C(Cc1sc(Nc2ccccc2)nc1-c1ccccc1)NCc1ccccc1 | 63* | -85% | -23% | 31*
CC1(C)S[C@@H]2[C@H](NC(=O)COc3ccccc3)C(=O)N2C1C(=O)OCc1cc2ccccc2n1S(=O)(=O)c1ccccc1 (stereo not given in full) | -12 | 13µM* | -16% | -3
CCCCCN(C(=O)CCC(=O)OCc1ccc(C(C)C)cc1)c1c(N)n(CCCC)c(=O)[nH]c1=O | nt | 10µM* | 36% | nt
N#Cc1ccc(NC(=O)CN2C(=O)NC3(CCCC3)C2=O)cc1 | -3 | 22% | 17% | -4
CCOc1ccc(C(=O)Nc2ccc3c(c2)OCCO3)cc1[N+](=O)[O-] | 67 | ? | 26% | 14
Cc1cc(C(=O)Nc2ccccc2C(=O)O)c(C)o1 | 16 | ? | 12% | -7
CC(=O)c1ccc(N2Cc3ccccc3C3(CCOCC3)C2=N)cc1 | 54 | 14% | 25% | 28*
C/C(=N\Nc1ccccc1)c1cc2ccccc2oc1=O | 25 | ? | 42% | 19
Cc1ccc(CNC(=O)c2cc(=O)c3ccc(C)cc3o2)cc1 | 39 | 15% | 19% | 4
CC(Sc1nnc(NC2CCCCC2)s1)C(=O)Nc1ccc2c(c1)C(=O)c1ccccc1C2=O (stereo not given) | 76* | -27% | -22% | 26*
O=C(O)CC1(CC(=O)Nc2cc3ccccc3cn2)CCCCC1 | 2 | 2% | 1% | 2
O=c1c2ccccc2[nH]c2ccc(O)cc12 | 16 | ? | -10% | 3
CCO[C@@H]1OC(C(=O)N2CCOCC2)=C[C@H](c2ccc(C(F)(F)F)cc2)[C@H]1CCCO | -12 | 9% | -7% | 2
O=C(NCc1ccco1)c1ccc2ccccc2n1 | -4 | 10µM* | 8% | -2
COc1ccc(NC(=O)/C(Cl)=C(/Cl)S(=O)Cc2ccc(Cl)cc2)cn1 (stereo not given) | -41 | ? | -36% | -13
C/C(=N/NC(=O)CNC(=O)COc1cccc(C)c1)c1ccc(Cl)cc1 | -6 | -12% | 2% | -1
CC1(C)N=C(N)N=C(N)N1c1ccc(OCCCOc2ccccc2)c(Cl)c1 | -12 | 0.023µM* | 0.026µM* | -6
COP(=O)(CC(=O)c1ccccc1)CC(=O)c1ccccc1 | 12 | 12% | -5% | -2
CCN(CC)CC(C)(C)COC(=O)c1oc2ccccc2c1C | 43* | 33% | 4% | 16
O=C(NCc1cccc(C(F)(F)F)c1)c1ccc2c(c1)OCO2 | 32 | ? | -22% | 10*
Cc1ccccc1Nc1nnc(SCC(=O)Nc2ccccc2[N+](=O)[O-])s1 | 45* | ? | 24% | 28*
SMILES | Shiga toxin inh | Pf growth 96h | Pf growth 48h | CHX counter
COc1ccc(C)cc1S(=O)(=O)N(C)CC(N)=O | 11 | 10µM* | -7% | -3
OCCOCCN1CCN(C(=S)Nc2ccccc2)CC1 | -11 | 27% | 8% | -2
Cc1ccc(NC(=O)NCCCCc2ccccc2)cc1 | 29* | 19% | -9% | 17
CC(=O)c1ccc(N2CCN(S(=O)(=O)c3cccc(S(=O)(=O)N4CCOCC4)c3)CC2)cc1 | -20 | ? | nt | -5
CCOC(=O)c1cccc(NC(=O)c2ccc(NC(=O)C3CCCO3)cc2)c1 (stereo not given) | 21 | 7.4µM* | ? | 6
N/C(=N\OC(=O)Cc1ccccc1)c1cccc(Br)c1 | 48* | 8% | 36% | 11
O=C(NCCc1ccccn1)c1ccc(NS(=O)(=O)c2ccc(F)cc2)cc1 | -10 | -5% | -1% | 9
O=C(Cc1ccon1)c1ccc(O)cc1O | -7 | 25% | 29% | -1
CC(=O)c1cccc(NC(=S)NC(=O)c2ccccc2Br)c1 | 5 | -9% | 13% | 3
COC(=O)c1c[nH]n2c(=O)c(Cl)c(C)nc12 | 23 | -30% | 14% | 3
Cc1ccc(S(=O)(=O)/N=C(/Nc2ccc3[nH]c(=O)[nH]c3c2)c2ccc(F)cc2)cc1 | -7 | -13% | 0% | -4
COc1ccc(Cn2c(CCC(=O)NCCC(C)C)nc3ncccc3c2=O)cc1 | -1 | 47% | 10%[0.00184 µM] | -10
COc1cc(OC)c(N(C)S(=O)(=O)c2cccc(C(=O)NC(C)C3CC4CCC3C4)c2)cc1Cl (stereo not given) | -8 | 2.6µM* | -7% | -1
O=C(Cc1ccc(Cl)c(Cl)c1)Nc1cccnc1 | 6 | -5% | -3% | -3
COc1ccc(-n2nc(C(=O)NCC(=O)Nc3ccccn3)c3ccccc3c2=O)cc1 | -29 | 34% | 31% | -3
Nc1ccc(NC(=O)c2cccs2)cc1 | 23 | -8% | 32% | 21*
CCc1cccc(C)c1NC(=O)CSc1nnc(CCCOc2ccc(Cl)cc2Cl)n1C | -18 | -26% | ? | -7
Brc1ccccc1OCCCN1CCOCC1 | 50* | 9% | 24% | 32*
COc1ccc(NC(=O)CS(=O)CC(=O)Nc2ccc(OC)c(OC)c2)cc1 (stereo not given) | 3 | 10% | nt | 1
C=CCN(c1ccccc1)S(=O)(=O)c1cccc(C(=O)NCC(c2ccc(F)cc2)N2CCOCC2)c1 (stereo not given) | nt | ? | 13µM* | nt
Cc1cc(C)c2nc(N3CCCC(C(=O)NC4CCCC4)C3)sc2c1 (stereo not given) | 5 | 5.2µM* | 8% | 12
Cc1c(C(=O)O)sc2nc3n(c(=O)c12)CCC3 | -3 | 17% | 9% | -1
CCn1c(/C=C\c2ccccc2C)nc2ccccc2c1=O | 82* | 27% | ? | 23*
C#CCOCCOCCOCCNc1nc(N2CCN(C(=O)CCCCCCCCCCNC(=O)Cn3cc(C[C@@H](C)O)nn3)CC2)nc(N2CCN(C(=O)CCCCCCCCCCNC(=O)[C@H](CCCN=C(N)N)n3cc(C[C@@H](C)CC)nn3)CC2)n1 | nt | 1µM* | 1.3µM* | nt
COc1cccc(/C=C2\Oc3cc(OCC(=O)N4CCCC4)ccc3C2=O)c1OC | -4 | 10µM* | 13µM* | 15*
O=C1C(=O)c2ccccc2C([O-])=C1[n+]1ccccc1 | 22 | 7.4µM* | 3.7µM* | -1
COc1cccc(NC(=O)c2ccccc2)c1 | nt | 83% | 97% | nt
CCOC(=O)C1CC(C)=C(C)CC1C(=O)O (stereo not given) | -3 | 49% | 22% | -4
O=C(NCCC(=O)N1CCN(c2ccccn2)CC1)c1ccc(Br)cc1 | nt | 2% | 0% | nt
O=C(/C=C/c1ccc2c(c1)OCO2)NCC1CCCO1 (stereo not given) | 63* | 63% | 161% | 37*

Bioassay records from PubChem BioAssay.
